Screening data (PubChem)
aDG glyco up: activators of alpha-DG glycosylation, primary screen, uHTS, Pro5-aDG cells, AlphaScreen; alpha-DG glycosylation AlphaScreen (IIH6); 0% Pro5, 100% B10-LARGE cell signal; activation, % at 10 µM; 360,000 tested, 0.22% active;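 active = activation of at least 8% versus controls, or a plate z-score of at least 8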;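 also: Pro5 are CHO cells carrying HIG-tagged alpha-DG that lacks glycosylation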
HIV Env fusion: inhibitors of HIV-1 Env-driven cell-cell fusion, primary screen, HeLa-JRFL effector, CEM21 target cells, luciferase; inhibition, % at 12.3 µM; 360,000 tested, 1.1% active; AID 651610, 2012;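 active = mean replicate inhibition score of at least 50 and every replicate individually at or above 50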;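 also: 0% = plate neutral controls and 100% = maraviroc near 300 nM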
Gli-Sufu block: Gli-Sufu pathway antagonists, primary screen, luciferase luminescence, Sufu-KO-LIGHT cells, uHTS; inhibition, % at 5 µM; 340,000 tested, 0.74% active; AID 588413, 2011; Sufu-KO-LIGHT fibroblasts, Gli luciferase reporter luminescence;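 active = inhibition above about 55%, limit read from the data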;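 also: 0% = DMSO-treated cells and 100% = wells with medium but no cells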
GalR3 antagonist: GalR3 antagonists in HEK293 cells, primary screen, cell-based, fluorescence readout; AID 651719, 2012; HEK293 GalR3-CNG cAMP membrane potential fluorescence; galR3 body fused to GalR1 C-terminus; Galanin receptor type 3 (Homo sapiens), O60755; inhibition, % at 3 µM; 360,000 tested, 0.44% active;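 active = inhibition above the screen-wide average plus 3 SD, cut at about 13% in these data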;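 also: forskolin and galanin both at EC90 stimulate the cells; cAMP rise reported by CNG channel membrane potential dye signal; 0% = forskolin plus galanin with DMSO and 100% = forskolin alone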
Target sequence (O60755 1-299 limits assumed): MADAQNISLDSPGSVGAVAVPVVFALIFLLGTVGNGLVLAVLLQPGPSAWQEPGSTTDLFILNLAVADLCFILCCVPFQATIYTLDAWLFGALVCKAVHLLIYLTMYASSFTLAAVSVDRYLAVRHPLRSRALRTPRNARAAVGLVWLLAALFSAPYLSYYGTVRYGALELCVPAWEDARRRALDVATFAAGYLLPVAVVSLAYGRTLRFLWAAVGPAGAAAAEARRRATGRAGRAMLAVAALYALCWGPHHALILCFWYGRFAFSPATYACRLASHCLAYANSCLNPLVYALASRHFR
COUP-TFII inh: NR2F2 transcriptional activity inhibitors, primary screen, cell-based, luciferase reporter, HEK293T, luminescence; inhibition, % at 8.6 µM; COUP transcription factor 2 (Homo sapiens), P24468; HEK293T NGFI-A luciferase reporter; AID 686940, 2013; 370,000 tested, 0.7% active;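 active = inhibition above a per-plate cutoff, mean inhibition of test wells between control levels plus 3 SD, cut at about 38% in these data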;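 also: cells cotransfected with COUP-TFII expression vector driving the NGFI-A reporter; 0% = median of COUP-TF2 test wells and 100% = reporter-only cells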
Starred values were filed as active, the others as inactive; / = no result given; [ ] = another dose, or the depositor's remark. Most compounds without a hit are left out; they make up all but 2.1% or so of the library.

SMILES | aDG glyco up | HIV Env fusion | Gli-Sufu block | GalR3 antagonist | COUP-TFII inh
CC(=NNC(=S)SCc1ccccc1)c1ccccn1 | 2 | 79* | 78* | 2 | 0
O=C(NCC[C@H]1CC[C@H](NC(=O)c2cnccn2)[C@H](CO)O1)c1ccc2c(c1)OCO2 | / | -17[16.7 µM] | / | / | /
NC(=O)CSc1nnc(-c2ccc(S(=O)(=O)N3CCCC3)cc2)n1CC1CCCO1 (stereo not given) | 2 | -99 | -2 | -5 | 9
CC1(C)CC(=O)C=C(c2cccc3c2oc2ccccc23)C1 | 0 | 72* | -15 | -5 | -13
Cc1cc(NC(=O)CS(=O)(=O)c2cn(Cc3cccc(F)c3)c3ccccc23)no1 | 0 | 73* | 1 | -4 | 5
N#Cc1cccc(C(=O)C(=O)N2CCC(Cc3ccccc3)CC2)c1 | 0 | -11 | / | -7 | 9
Cc1ccc(S(=O)(=O)N2CCC(=O)N(CCOC(=O)Nc3cccc(Cl)c3)CC2)cc1 | 0 | 92* | -1 | -5 | 2
CSc1ncccc1C(=O)OCC(=O)Nc1ccc(C)c(S(=O)(=O)N2CCOCC2)c1 | 0 | 76* | 4 | -6 | 12
O=C(Cc1ccc(F)cc1)Nc1cccc(S(=O)(=O)N2CCCC2)c1 | 0 | 63* | -9 | -4 | 4
Cn1c(=O)[nH]c2cc3ccccc3cc21 | 0 | 70* | 8 | 4 | -31
O=C(Nc1ccc(Cl)c(Cl)c1)N[C@@H]1CC[C@@H](CCn2cc(C3CCCCC3)nn2)O[C@H]1CO | / | -5[16.7 µM] | / | / | /
CC(C)(Oc1ccc(Cl)cc1)C(=O)Nc1ccc2oc(=O)ccc2c1 | 0 | 16 | 3 | -4 | -6
Cc1oc(-c2ccccc2)cc1C(=O)Nc1ccccc1 | 3 | / | 15 | -6 | 5
C[C@H](CO)N1C[C@H](C)[C@@H](CN(C)C(=O)Nc2cccc3ccccc23)OCCCC[C@H](C)Oc2ccc(NS(=O)(=O)c3ccccc3)cc2C1=O | / | 32[16.7 µM] | / | / | /
C[C@H](CO)N1C[C@H](C)[C@@H](CN(C)C(=O)Nc2ccc(C(F)(F)F)cc2)Oc2c(NC(=O)Nc3ccc(F)cc3)cccc2C1=O | / | 5[16.7 µM] | / | / | /
Cc1cccc(COC[C@H](Cc2ccccc2)N2CCN(C(=O)c3ccc(C(F)(F)F)cc3)CCC2=O)c1 | 0 | 39 | / | -9 | 6
C[C@@H]1CCCCO[C@@H](CN(C)C(=O)Nc2ccc(C(F)(F)F)cc2)[C@H](C)CN([C@@H](C)CO)C(=O)c2cc(NC(=O)CCC(F)(F)F)ccc2O1 | / | -1[16.7 µM] | / | / | /
COc1ccc2occ(C(=O)c3coc4ccc(O)c(CN(C)C)c34)c2c1 | 9.1* | -54 | 9 | -7 | 9
CC[C@]12c3[nH]c4ccccc4c3CCN1C(=O)C(CC(=O)NCc1ccc(OC)c(OC)c1)C[C@@H]2C(=O)N1CCN(C(=O)C2CC2)CC1 (stereo not given in full) | 0 | 61* | -4 | 2 | -5
CCN1/C(=C/C=C/c2oc3ccc4ccccc4c3[n+]2CC)Oc2ccc3ccccc3c21 | / | / | 74* | / | /
CCCCCCc1nc(-c2ccc(OC)nc2)c(C)c2c1[Si](C(C)C)(C(C)C)OC2 | / | -23[16.7 µM] | / | / | /
C[C@@H]1CN([C@@H](C)CO)S(=O)(=O)c2ccc(-c3cccnc3)cc2O[C@@H]1CN(C)C(=O)C1CC1 | / | 12[16.7 µM] | / | / | /
COc1ccc2cc[nH]c2c1 | 0 | -14 | -6 | -5 | 10
O=C(O)c1ccccc1NS(=O)(=O)c1cccc(C(F)(F)F)c1 | 0 | -14 | 2 | -5 | 2
CCCCOc1ccc(/C=C/C(=O)OCC(=O)N2CC(=O)Nc3ccccc32)cc1OCC | 0 | 61* | 9 | -7 | -1
SMILES | aDG glyco up | HIV Env fusion | Gli-Sufu block | GalR3 antagonist | COUP-TFII inh
OCC1OC(n2ccc3c2ncn2ncnc32)C(O)C1O (stereo not given) | 0 | 55* | / | -7 | 15
O=C1C=CN(C2OC(CO)C(O)C2O)C(=O)C1 (stereo not given) | 0 | 65* | / | -4 | -23
CCOC(=O)c1ccc(NC(=O)C2CCN(S(=O)(=O)c3ccccc3)CC2)cc1 | 0 | 3 | 2 | / | 10
C[C@@H]1CN([C@H](C)CO)C(=O)c2cc(NC(=O)Nc3ccc4c(c3)OCO4)ccc2O[C@H]1CN(C)Cc1ccncc1 | 0 | 58* | -11 | -4 | -1
CCC1(C)Cc2c(sc(NC(=S)NC(=O)c3ccccc3)c2C#N)CO1 (stereo not given) | 0 | 2 | -11 | -2 | -11
Cc1ccc(S(=O)(=O)N(C)C[C@H]2Oc3ccc(NS(=O)(=O)c4ccc(Cl)cc4)cc3CC(=O)N([C@@H](C)CO)C[C@@H]2C)cc1 | / | -15[16.7 µM] | / | / | /
O=C(CNCC1CCCCC1)Nc1ccccc1N1CCCCC1 | 0 | 75* | 14 | -7 | 21
C/C=C/c1ccc2c(c1)O[C@@H](CN(C)C(=O)Cc1ccncc1)[C@@H](C)CN([C@@H](C)CO)S2(=O)=O | / | -45[16.7 µM] | / | / | /
Cc1cc(NC(=O)COc2ccccc2C)ccc1NC(=O)c1ccco1 | 0 | -11 | -23 | -3 | 4
CC(C)NC(=O)Nc1ccc2c(c1)C(=O)N([C@@H](C)CO)C[C@@H](C)[C@H](CN(C)C(=O)Nc1ccc3c(c1)OCO3)OCCCC[C@@H](C)O2 | / | 15[16.7 µM] | / | / | /
COc1ccc(CNCC(O)(c2ccc(Cl)cc2)c2ccc(Cl)cc2)cc1OC | 0 | 63* | 10 | -7 | 20
Oc1ccc(C[C@H]2CNC(=S)N2C[C@H]2CCCN2C[C@H](Cc2ccccc2)N2C[C@H](Cc3ccccc3)N(CC3CCCCC3)C2=S)cc1 | 1 | 82* | / | -8 | -1
CC(=O)c1ccc([C@H]2C[C@@]34CN(C(=O)OC(C)(C)C)S(=O)(=O)[C@H]3C[C@H]2O4)cc1 | 0 | 68* | -6 | -2 | -3
Cc1ccc(/C=C2\SC(=S)N(CCCC(=O)Nc3ccc(O)cc3)C2=O)cc1 | 0 | 64* | 42 | -2 | 31
C[C@@H]1CN([C@H](C)CO)C(=O)c2cc(NS(=O)(=O)c3cn(C)cn3)ccc2O[C@@H]1CN(C)C(=O)Nc1ccc(F)cc1 | / | -11[16.7 µM] | / | / | /
CC(C)C#Cc1ccc2c(c1)O[C@H](CN(C)Cc1cccnc1)[C@@H](C)CN([C@H](C)CO)S2(=O)=O | / | -8[16.7 µM] | / | / | /
COc1ccc2c(C)nc(Nc3nc(C)c(C)c(=O)[nH]3)nc2c1 | 0 | 66* | -58 | -5 | -33
N=c1c2c(-c3ccccc3)c(-c3ccccc3)n(Cc3ccco3)c2ncn1CCCN1CCOCC1 | 1 | 75* | 10 | -7 | 0
C[C@@H]1CCCCO[C@@H](CN(C)C(=O)CCCN(C)C)[C@@H](C)CN([C@@H](C)CO)C(=O)c2cc(NS(=O)(=O)c3ccccc3)ccc2O1 | / | -11[16.7 µM] | / | / | /
CC(C)CNC(=O)c1ccccc1NC(=O)c1ccccc1N(C)S(=O)(=O)c1ccccc1 | 0 | 78* | -6 | -5 | 8
COCCn1c(SCC(=O)c2c(-c3ccccc3)n(C)c3ccccc23)nnc1-c1ccncc1 | 1 | 18 | 1 | 0 | -4
